Bioassay records deposited in PubChem BioAssay by several laboratories.
SKKanGAS inh: blocks kanamycin growth of S. pyogenes SKKanGAS strain | AID 1662 | inhibition, % at 7.5 µM | hit rate 1.3% among 300,000 | BacTiter-Glo, 6 h;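 active means mean replicate score, as percent of positive control median, at least 50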;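 further: strain carries kanamycin resistance gene driven by streptokinase promoter and grows in 40 µg/ml kanamycin; loss of luminescence reflects streptokinase promoter inhibition or plain growth inhibition; 0% = median of DMSO wells and 100% = positive control at its reference dose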
PfHsp90 set2: growth inhibition of yeast expressing Plasmodium Hsp90 | hit rate 0.32% among 310,000 | inhibition, % at 9.4 µM | S. cerevisiae expressing PfHsp90, BacTiter-Glo ATP, 48 h; yeast lacking PDR1 and PDR3 efflux regulators;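 active means every replicate shows inhibition above about 80%, whatever the replicate mean, limit read from the data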;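 further: 0% = DMSO neutral controls and 100% = 20 µM radicicol positive controls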
TIM10 inh: growth inhibitors of TIM10 yeast strain; inhibition, % at 10 µM; S. cerevisiae TIM10 strain growth, BacTiter-Glo luminescence, 24 h; hit rate 1.4% among 330,000; AID 463195;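 active means inhibition of 40% or more at the single tested concentration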;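 further: wild-type TIM10 isogenic control strain grown at permissive 25 °C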
NALP1 yeast inh: NALP1 inhibition; inhibition, % at 10 µM; S. cerevisiae NALP1/ASC/caspase-1 growth, X-gal OD620, 72 h; hit rate 0.61% among 280,000; in the data active means inhibition mostly above about 24%, no sharp cut-off; inactive means mostly below about 32%
tim10-1 inh: inhibits growth of tim10-1 mutant yeast | hit rate 2.2% among 330,000 | S. cerevisiae tim10-1 ts strain growth, BacTiter-Glo, 24 h | inhibition, % at 20 µM | AID 463190;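 active means inhibition of at least 40%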;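 further: mutant grown at 25 °C; 0% = DMSO wells with yeast and 100% = wells holding no yeast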
tim23-1 inh: tim23-1 yeast growth inhibition; inhibition, % at 20 µM; S. cerevisiae tim23-1 growth, BacTiter-Glo luminescence, 24 h; hit rate 1.3% among 330,000; AID 463212;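 active means growth inhibition of the mutant yeast at or above 50%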;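 further: temperature-sensitive mutant grown at 25 °C; plate controls were DMSO-treated mutant yeast for no effect and medium wells lacking yeast for full effect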
* hit, by the source's call; nt = not tested or not shown. Shown are actives, neighbours in structure and some others; about 4.8% of the full set was active somewhere.

SMILES	SKKanGAS inh	PfHsp90 set2	TIM10 inh	NALP1 yeast inh	tim10-1 inh	tim23-1 inh
COC(=O)C(C)n1cnc2c(nnn2-c2ccc(OC)cc2)c1=O (stereo not drawn)	0	-17	-22	13	15	8
Cc1cccc(N2C(=O)CSC23CCCCC3)c1	-4	18	3	35*	15	13
c1ccc(-n2nnnc2-c2cnc(-c3ccncc3)nc2-c2cccs2)cc1	-5	-76	-30	22*	11	19
O=c1[nH]c2ccc(Cl)cc2c(-c2ccccc2)c1N1CCN(c2ccccn2)CC1	84*	-48	14	4	5	42
CCCCCCn1c(=O)c(C(=O)N/N=C/c2cccc(F)c2)c(O)c2ccccc21	63*	-22	-8	14	-6	-5
COc1ccc(CC(=O)NCC(c2ccc(OC)cc2)N(C)C)cc1 (stereo not drawn)	1	1	-7	14	8	3
O=C(Nc1sc2c(c1C(=O)O)CCCCC2)c1ccccc1F	-8	-41	17	2	29	28
N/C(Cc1cccs1)=N\OC(=O)COc1ccccc1Cl	13	23	22	60	36	20
O=C(C1=C[C@H](c2ccc3c(c2)OCO3)C[C@H](OCCCCO)O1)N1CCN(Cc2ccc3c(c2)OCO3)CC1	-1	4	12	12	-2	-1
O=C(O)c1cc(-c2ccc(-c3c(-c4ccc5c(c4)OCO5)noc3-c3ccsc3)cc2)nc2ccccc12	94*	-6	nt	1	nt	nt
CCOc1ccc2nc(NC(=O)c3ccccn3)sc2c1	81*	21	16	nt	11	0
COc1ccsc1C(=O)Nc1ccc(F)cc1F	-4	-7	10	-12	5	10
O=C(Nc1cccc(-c2csc(Nc3cccc(C(F)(F)F)c3)n2)c1)c1cc([N+](=O)[O-])cc(C(F)(F)F)c1	77*	6	10	nt	12	4
O=C(O)CN1CCc2ccccc2C1	-5	-37	-11	32*	1	8
C=CCc1cccc(/C=N/NC(=O)CNc2ccccc2)c1O	22	11	5	26	24	11
O=S(=O)(NC1CCCCC1)c1ccc(Cl)s1	3	-3	-5	41*	18	15
CCOc1ccccc1C(=O)NC(C(=O)OCC(=O)Nc1nnc(-c2ccccc2)o1)C(C)C (stereo not drawn)	60*	-7	28	22	24	24
COc1ccc(/C=C/C(=O)NC(=S)NNC(=O)Cc2cccs2)cc1	109*	0	2	-9	-3	-38
Cc1cc(N2CCN(C)CC2)nc2ccc(NC(=O)c3ccc(Br)o3)cc12	4	-53	-5	38*	-7	-6
NC(=O)c1ccccc1NC(=O)CN1CCOCC1	-2	nt	3	23	-11	14
C=CCn1c(=O)c(C(=O)NCc2ccccc2)c(O)c2ccccc21	55*	-1	29	9	-18	48
COc1ccc(S(=O)(=O)N2CCCOC2CNC(=O)C(=O)NCCCn2ccnc2)cc1 (stereo not drawn)	-14	0	18	-7	19	11
COc1cc(C(=O)NCCCNC(=O)c2cc(OC)c(OC)c(OC)c2)cc(OC)c1OC	1	nt	-11	nt	-21	-6
O=C(c1ccc(Cl)cc1[N+](=O)[O-])N(Cc1ccccc1)Cc1ccccc1	9	nt	8	36	4	22
Cc1c([C@H]2[C@@H](CC#N)C2(C)C)c2ccccc2n1C	-5	0	21	8	22	5
SMILES	SKKanGAS inh	PfHsp90 set2	TIM10 inh	NALP1 yeast inh	tim10-1 inh	tim23-1 inh
Cc1ccccc1-c1nc2c3ccccc3nc(=S)n2[nH]1	94*	-11	nt	-48	nt	nt
O=C1NC(=S)/C(=C\c2ccc(-c3ccccc3Cl)o2)S1	114*	4	nt	12	nt	nt
COc1ccc(/C=N/NC(=O)c2cccnc2)c2ccccc12	-2	-2	-11	13	16	14
COc1cc2[nH]c(C(=O)N(C)C3CCS(=O)(=O)C3)cc2c(OC)c1OC (stereo not drawn)	-2	-10	-5	-14	0	-3
CC(C)(C)c1ccc(-c2cc(C(=O)NNC(=O)Nc3ccccc3)c3ccccc3n2)cc1	56*	11	9	25	30	0
Oc1c(Br)cc(Br)cc1/C=N/Nc1ccc(Cl)nn1	84*	-2	nt	41*	nt	nt
COc1ccc(NC(=S)NC(=O)C2CCCCC2)cc1	3	11	-12	19	20	12
Cc1ccc(N2C(=O)N(CC(=O)N3CCCc4ccccc43)C(=O)C2C)cc1 (stereo not drawn)	-11	19	27	-9	31	33
